Screening results as filed in PubChem.
IP6K1 inh: blocks human inositol hexakisphosphate kinase 1; IP6K1 kinase, ADP-Glo luminescence, 2 h; stronger effect = lower value; Q92551; hit rate 0.81% among 140,000; AID 1645851; activity change, % (series mostly up to about 58 µM); in the data active = activity change below about -25%; note: % is set by controls: 0 for no effect and ±100 for the full control effect
Target sequence (Q92551 whole entry, looked up): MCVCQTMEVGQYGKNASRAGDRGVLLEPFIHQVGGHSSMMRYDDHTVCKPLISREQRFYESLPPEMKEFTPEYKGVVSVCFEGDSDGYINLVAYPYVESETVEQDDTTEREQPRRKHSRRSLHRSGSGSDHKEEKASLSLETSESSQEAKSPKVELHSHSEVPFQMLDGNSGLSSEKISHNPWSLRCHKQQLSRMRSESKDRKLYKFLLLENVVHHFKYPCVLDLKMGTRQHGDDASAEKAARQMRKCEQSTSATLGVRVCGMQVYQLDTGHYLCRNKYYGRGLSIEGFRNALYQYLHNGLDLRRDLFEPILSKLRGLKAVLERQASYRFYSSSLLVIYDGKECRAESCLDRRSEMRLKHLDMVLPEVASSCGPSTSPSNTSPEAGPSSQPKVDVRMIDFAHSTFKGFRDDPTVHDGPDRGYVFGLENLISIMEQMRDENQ
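ADP-Glo luminescence measures ADP made by human IP6K1 during a 2 h RT reaction with ATP/IP6 (mix at 1.3 mM/130 uM); top library doses 57.5 and 19.1 uM final.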
SNCA viab count: counter-screen for SNCA expression inhibitors: cell viability. HEK-293-SNCA-luc viability, GF-AFC fluorescence, 24 h. hit rate 0.12% among 150,000. Potency, µM (highest dose often 57.1 µM), for inactives: at the top dose activity change, negative = cytotoxicity, usual class: cytotoxic;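 note: potency is the fitted concentration of half-maximal effect; 0% = DMSO-treated cells and -100% = medium-only wells without cells; nearly all actives have a fitted effect of over 30% in size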
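Cytotoxicity counterscreen: after 24 h compound treatment of genome-edited SNCA-luciferase HEK-293 cells, live-cell protease substrate GF-AFC read by fluorescence after 30 min; activity scaled between DMSO (0%) and medium-only (-100%), curves Hill-fitted.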
KDM5B inhibitor: inhibitors of human KDM5B histone demethylase; KDM5B demethylase, FDH-coupled NADH fluorescence (FDH is formaldehyde dehydrogenase); Potency, µM (highest dose often 57.7 µM), usual class: inhibitors; Q9UGL1; hit rate 2.6% among 220,000; note: potency is the fitted concentration of half-maximal effect; 0% is about no effect; nearly all actives have a fitted effect of over 70% in size
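KDM5BΔAP (200 nM final) in 50 mM HEPES pH 7.5, 0.01% Tween-20 was preincubated 10 min at RT with compound over a concentration range. Substrate mix (H3K4me3 12.5 µM, α-KG 25 µM, Fe²⁺, ascorbate, NAD⁺, FDH) was added, and NADH fluorescence change over 30 min gave dose-response curves.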
SNCA expr inh: inhibitors of alpha-synuclein (SNCA) gene expression; HEK-293 SNCA-luciferase knock-in, luminescence, 24 h; hit rate 0.17% among 140,000; AID 1671194; Potency, µM (highest dose often 57.2 µM), without a hit: at the top dose activity change, negative = inhibition, usual class: inhibitors;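 note: potency is the fitted concentration of half-maximal effect; plate controls were DMSO cells for no effect and cell-free wells for full effect; nearly all actives have a fitted effect of over 45% in size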
Starred values were filed as active, the others as inactive; [ ] = another dose, or the depositor's remark. Shown are actives, neighbours in structure and some others; about 2.8% of the full set was active somewhere. Unless noted, calls come from the whole dose curve; as a rule, active = well fitted curve in the direction sought with a large enough effect; inconclusive = small, poorly fitted or top-dose-only effect, or another doubt; inactive = no such curve, though single readings can be large; an effect the other way counts as inactive or inconclusive.

What do the screens show for `COc1ccc2c(c1)CCc1c-2n[nH]c1C(=O)N1CCc2c(nc3cc(-c4ccccc4)[nH]n3c2=O)C1`?
IP6K1 inh: -2; SNCA viab count: 6%; KDM5B inhibitor: 16µM*; SNCA expr inh: 7%

Results for FC(F)(F)c1cccc(-c2noc(-c3ccc(NCCN4CCOCC4)nc3)n2)c1 ?
IP6K1 inh: 14; SNCA viab count: -25%; KDM5B inhibitor: inconclusive; SNCA expr inh: inconclusive

Results for C#CCNC(=O)c1cc(-c2ccc([S+](C)(=O)[O-])cc2)nc2c1cnn2C ?
IP6K1 inh: -5; SNCA viab count: -14%; KDM5B inhibitor: 32µM*; SNCA expr inh: 4%

Results for CC(=O)N1CCN(c2ncccc2-c2cc(-c3ccccc3)nc3c(C)noc23)CC1 ?
IP6K1 inh: -12; SNCA viab count: 9%[87.6 µM]; KDM5B inhibitor: 35µM*; SNCA expr inh: -4%[87.6 µM]

How did O=C(CCc1ccnc(N2CCCC2)c1)NCc1ccccc1Cl do in these assays?
IP6K1 inh: 16; SNCA viab count: 3%; KDM5B inhibitor: inconclusive; SNCA expr inh: 21%

How did Cc1cccn2c(CNC(=O)CCc3cc4n(n3)CCCNC4)cnc12 do in these assays?
IP6K1 inh: -7; SNCA viab count: -8%; KDM5B inhibitor: 25µM*; SNCA expr inh: 24%

How did COc1ccc2c(c1)C(C[C@H]1CN(C(=O)C(C)(C)C)CC[C@H]1CC(=O)O)=NCC2 do in these assays?
IP6K1 inh: 11; SNCA viab count: 4%[87.6 µM]; KDM5B inhibitor: 35µM*; SNCA expr inh: -35%[87.6 µM]

Results for O=C(NCc1ccc(CN2CCCC2)cc1)C1CCCCC1 ?
KDM5B inhibitor: inactive

What do the screens show for `N#CCc1ccccc1C(=O)OCC(=O)N1CCN(c2ccccc2)CC1`?
KDM5B inhibitor: inactive

How did CCn1cc(S(=O)(=O)N2CCC(c3noc(-c4ccccn4)n3)C2)cn1 (configuration not stated) do in these assays?
IP6K1 inh: -1; SNCA viab count: 6%; KDM5B inhibitor: inactive; SNCA expr inh: -6%

Results for COCCNc1ncccc1-c1noc([C@@H]2CCCN2C2CCN(C)CC2)n1 ?
IP6K1 inh: 2; SNCA viab count: -6%[87.6 µM]; KDM5B inhibitor: 32µM*; SNCA expr inh: 13%[87.6 µM]

Results for CC1=C[C@@H](CN2CCN(c3ccccn3)CC2)[C@H](C(C)C)C[C@H]1Cc1nnc(-c2ccc(C)cc2)o1 ?
IP6K1 inh: -6; SNCA viab count: inconclusive; KDM5B inhibitor: inconclusive; SNCA expr inh: inconclusive

How did COc1ccc(-c2ccccc2C(=O)NCc2ccc(F)cc2F)nn1 do in these assays?
IP6K1 inh: 11

How did NC(=O)C1CCN(c2cc(-c3noc([C@@H]4CCCN4Cc4ccncc4)n3)ccn2)CC1 do in these assays?
IP6K1 inh: 7; SNCA viab count: -3%[87.6 µM]; KDM5B inhibitor: 32µM*; SNCA expr inh: 6%[87.6 µM]

What do the screens show for `CN(CC(=O)Nc1ccc2[nH]c(=O)[nH]c2c1)Cc1ccccc1N1CCCCC1`?
KDM5B inhibitor: inactive

Results for O=C(CCNc1c(-c2cccc(F)c2)nc2cnccn12)NCc1ccccc1 ?
IP6K1 inh: 9; SNCA viab count: inconclusive; KDM5B inhibitor: 25µM*; SNCA expr inh: 23%

What do the screens show for `COc1ccc(N2CC(C(=O)NCc3ccc(C(F)(F)F)cc3)NC2=O)cc1` (configuration not stated)?
IP6K1 inh: 10; SNCA viab count: 3%; KDM5B inhibitor: inactive; SNCA expr inh: 29%

What do the screens show for `COC(=O)[C@@H]1Cc2nc[nH]c2CN1Cc1ccc(OC)c2ccccc12`?
IP6K1 inh: 18; SNCA viab count: -1%[87.6 µM]; KDM5B inhibitor: 32µM*; SNCA expr inh: -10%[87.6 µM]

How did N#Cc1cccc(-c2cn3c(n2)N(C(=O)COc2ccccc2)CCC3)c1 do in these assays?
IP6K1 inh: -3; SNCA viab count: 4%; KDM5B inhibitor: 28µM*; SNCA expr inh: 1%

Results for COc1ccc(-c2nccc3c(=O)cc(N4CCOCC4)oc23)cn1 ?
IP6K1 inh: -5; SNCA viab count: -7%[87.6 µM]; KDM5B inhibitor: 35µM*; SNCA expr inh: 18%[87.6 µM]

How did Cc1nc(-c2ccc(F)cc2)n(Cc2nc(-c3ccc(OC(C)C)cc3)oc2C)c(=O)c1CCO do in these assays?
IP6K1 inh: -2; SNCA viab count: 5%; KDM5B inhibitor: 16µM*; SNCA expr inh: 19%

Results for COc1ccc(-c2cnc3[nH]cc(CC(=O)NCCN(C)C)c3c2)cc1 ?
IP6K1 inh: -16; SNCA viab count: 3%[87.6 µM]; KDM5B inhibitor: 40µM*; SNCA expr inh: 47%[87.6 µM]

How did Nc1ncc(C(=O)N2CCCC3(CCOC3)C2)c(-c2ccccc2)n1 (configuration not stated) do in these assays?
IP6K1 inh: -7; SNCA viab count: 2%; KDM5B inhibitor: inconclusive; SNCA expr inh: -1%

What do the screens show for `COc1ccc(C2CCCN2C(=O)NCCn2ccnc2)cc1OC` (configuration not stated)?
KDM5B inhibitor: inactive

Results for COc1ccc(N2CC(c3noc(-c4cc(OC)cc(OC)c4)n3)CC2=O)cc1 (configuration not stated) ?
IP6K1 inh: 16; SNCA viab count: 0%; KDM5B inhibitor: inconclusive; SNCA expr inh: -2%

What do the screens show for `O=C(CCCc1ccccc1)NCc1nnc2cc(-c3nc(C4CC4)no3)ccn12`?
IP6K1 inh: 33; SNCA viab count: -1%; KDM5B inhibitor: 28µM*; SNCA expr inh: 14%

Results for C=C1CC[C@H]2[C@@](C)(CCC[C@@]2(C)C(=O)O)[C@@H]1CCC(C)CCO (some centres not stated) ?
IP6K1 inh: 19; SNCA viab count: 2%

How did O=C(c1cccc2[nH]ccc12)N1CCC2(CC1)CN(c1ncccn1)CC2CO (configuration not stated) do in these assays?
IP6K1 inh: 11; SNCA viab count: -8%; KDM5B inhibitor: 32µM*; SNCA expr inh: -7%

How did Cc1ccc(C(=O)N[C@H]2CO[C@H]3[C@@H]2OC[C@@H]3Nc2nccc(-c3cccs3)n2)cc1 do in these assays?
IP6K1 inh: -7; SNCA viab count: -1%[87.6 µM]; KDM5B inhibitor: inconclusive; SNCA expr inh: 1%[87.6 µM]

Results for COc1ccc(-n2nc(C)c3c2NC(=O)CC3c2cccc(OC)c2OC(C)C)nn1 (configuration not stated) ?
KDM5B inhibitor: inactive

What do the screens show for `COc1ccccc1CNc1ncncc1-c1nc(-c2ccccc2)no1`?
IP6K1 inh: -5; SNCA viab count: 2%; KDM5B inhibitor: 32µM*; SNCA expr inh: 4%

Results for Cn1nc(C2CCCN2)c2c(C(=O)NCC(F)(F)F)cc(C3CC3)nc21 (configuration not stated) ?
IP6K1 inh: -4; SNCA viab count: 13%; KDM5B inhibitor: 79µM*; SNCA expr inh: 26%

Results for COc1cccc(CCC(=O)NC(C)C(=O)N2CCN(c3ccccn3)CC2)c1 (configuration not stated) ?
IP6K1 inh: 2; SNCA viab count: -10%; KDM5B inhibitor: 22µM*; SNCA expr inh: -8%
